Measurements reported in PubChem BioAssay AID1240 (Sanford-Burnham Center for Chemical Genomics, 2008).
Screen size: about 50,000 compounds; about 800 (1.6%) showed an effect of 50% or more. Only a selection was taken, and strong results are over-represented in it overall.

molecular target: Bcl-2-like protein 10 (Homo sapiens) (UniProt Q9HD36); test: TR3 peptide-Bcl-B binding displacers, biochemical primary FP assay, phenotype converters (AID 1240); details: GST-Bcl-B / FITC-TR3 peptide fluorescence polarization; stronger effect = higher value; compound at 3.75 mg/L;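 also: 0% = Bcl-B with tracer peptide and DMSO and 100% = tracer peptide lacking Bcl-B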
Sequence (Q9HD36 whole entry, looked up): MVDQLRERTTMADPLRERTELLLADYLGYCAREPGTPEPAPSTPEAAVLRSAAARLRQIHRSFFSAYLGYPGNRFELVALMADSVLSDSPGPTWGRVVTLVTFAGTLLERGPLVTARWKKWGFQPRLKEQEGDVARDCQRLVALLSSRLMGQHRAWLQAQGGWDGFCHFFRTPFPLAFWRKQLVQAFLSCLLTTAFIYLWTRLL

Going from `CCOC(=O)c1c(-c2ccccc2)csc1NC(=O)c1ccc(C)cc1` to `Cc1cccc(NC(=O)c2ccccc2NC(=O)c2cccs2)c1C`, the displacement rises from -5.7% to 9.5%.

Compared with `COc1cc(/C=C2\SC(N)=NC2=O)cc(Br)c1OCc1cccc2ccccc12`, `COc1ccccc1C/C(N)=N/OC(=O)COc1ccc2ccccc2c1` is higher in displacement: -62.1% for the first, 5.6% for the second.

Going from `Fc1cccc(-c2nnc3ccc(C(F)(F)F)cn23)c1` to `O=C(O)c1cnn2c(C(F)(F)F)cc(-c3cccs3)nc12`, the displacement rises from -17% to 5.9%.

First: CC(=O)Nc1ccc(I)cc1C
Second: Cc1cc(Cl)ccc1OCC(N)=O
The displacement of the first is lower: -5% for the first, -0.8% for the second.

Going from `Cc1cc2c(nc3s/c(=C/c4ccccc4)c(=O)n32)c(Br)c1C` to `CCOC(=O)COc1ccc(/C=c2/sc3nc4cc(C)c(C)cc4n3c2=O)cc1OC`, the displacement rises from -4.6% to -4.4%.

Going from `CC(C)c1ccccc1OCCCN1CCOCC1` to `O=C(O)c1ccc(CN2CCOCC2)cc1`, the displacement rises from -6% to 13.7%.

Compared with `Cc1ccc(N2C(=O)/C(=C/c3ccc(Oc4ccc([N+](=O)[O-])cn4)cc3)C(=O)NC2=S)c(C)c1`, `COc1cc2nc(-c3ccc(Oc4ccc([N+](=O)[O-])cc4)cc3)oc(=O)c2cc1OC` is higher in displacement: 7.3% for the first, 10.6% for the second.

First: CC1=NN(c2ccccc2)C(=O)C1C(C)C[N+](=O)[O-] (centres undefined)
Second: COc1cc(C=Nc2c(C)n(C)n(-c3ccccc3)c2=O)c([N+](=O)[O-])cc1OC
The displacement of the first is lower: -9.8% for the first, 130% for the second.

Compared with `COc1ccc(/C=N/NC(=O)COc2ccccc2Br)cc1`, `NC(=O)c1ccc(NC(=O)COc2ccccc2Cl)cc1` is lower in displacement: 2.6% for the first, -2% for the second.

Compared with `CC(=O)c1ccc(NC(=O)c2ccoc2C)cc1`, `Cc1occc1C(=O)Nc1ccc(C(=O)O)cc1` is lower in displacement: 94% for the first, -1.9% for the second.

Going from `COC(=O)c1ccc(NC(=O)c2ccoc2C)cc1` to `Cc1ccc(NC(=O)COC(=O)c2ccn(C)n2)cc1`, the displacement rises from -2.7% to 13.5%.

Going from `CCOc1cc(C2NC(=S)NC(C)=C2C(=O)Nc2ccc(Cl)cc2)ccc1O` (centres undefined) to `CCOCCOC(=O)c1ccc(NC(=O)COc2ccc(C)cc2C)cc1`, the displacement falls from -3.2% to -9%.

Going from `Cc1ccc2c(Cl)c(C(=O)NCC3CCCO3)sc2c1` (centres undefined) to `Cc1cc(Cl)ccc1OCC(=O)NCC1CCCO1` (centres undefined), the displacement rises from -20.5% to 1.4%.

Compared with `O=C(ON=C1c2ccccc2-c2ccccc21)c1ccc(Cl)cc1Cl`, `Cc1cc(NC(=O)c2ccc(Cl)cc2Cl)ccc1NC(=O)c1ccccc1` is lower in displacement: 13.1% for the first, -2.3% for the second.

First: Cc1ccc(C=C2C(=O)N(C)C(=O)N(C)C2=O)cc1
Second: CCCCOc1ccc(C=C2C(=O)N(C)C(=O)N(C)C2=O)cc1
The displacement of the first is higher: 79.7% for the first, 8.8% for the second.

Going from `CN1C(=O)C(=Cc2ccc(N3CCOCC3)cc2)C(=O)N(C)C1=O` to `CC(C)(C)c1cc(C2=C(N3CCOCC3)C(=O)c3ccccc3C2=O)cc(C(C)(C)C)c1O`, the displacement rises from 8.9% to 11.6%.

Going from `CCOc1ccccc1C1Nc2ccccc2NC2=C1C(=O)CC(c1ccc(OC)c(OC)c1)C2` (centres undefined) to `COc1ccc(NC(=O)c2ccc(OC)c(OC)c2)cc1Cl`, the displacement rises from 11.3% to 20.4%.

Compared with `COc1cccc(-c2nnc(NC(=O)/C=C/c3ccccc3)s2)c1`, `O=C(/C=C/c1ccccc1)Nc1nnc(-c2ccccc2)s1` is lower in displacement: 51.4% for the first, 7.6% for the second.

First: O=C(/C=C/c1ccccc1)Nc1nnc(-c2ccncc2)s1
Second: Cc1ccc(/C=C/C(=O)Nc2cccc3ccccc23)o1
The displacement of the first is higher: -6% for the first, -7.3% for the second.

Compared with `O=C(Nc1ccccc1Cl)c1ccc2ccccc2n1`, `Cc1ccccc1NC(=O)c1ccc2ccccc2n1` is lower in displacement: 1% for the first, -3.8% for the second.

Going from `O=C(Nc1ccccc1[N+](=O)[O-])c1ccc2ccccc2n1` to `COc1ccccc1-n1c(SCC(=O)c2ccccc2)nc2ccccc2c1=O`, the displacement falls from 89.3% to -4.7%.

First: CC(=O)Nc1ccc2oc(-c3ccc4nc(NC(C)=O)sc4c3)nc2c1
Second: COc1cc2nc(-c3ccc([N+](=O)[O-])cc3)oc(=O)c2cc1OC
The displacement of the first is lower: -4.1% for the first, 78% for the second.

First: Cc1ccc(S(=O)(=O)N2CCCCCC2)cc1
Second: Cc1ccc(S(=O)(=O)/N=C(\c2ccccc2)N(C)C)cc1
The displacement of the first is lower: -12.9% for the first, 13.2% for the second.

First: C=CCN1C(=O)/C(=C\c2ccc(C(=O)OC)cc2)SC1=S
Second: C=CCN1C(=O)/C(=C/c2cc(C)n(-c3ccc(C(=O)OC)cc3)c2C)SC1=S
The displacement of the first is lower: 7.8% for the first, 109% for the second.

Going from `CC(=O)NC1=NC(=O)/C(=C/c2cc(C)n(-c3ccc(C(=O)O)cc3)c2C)S1` to `COC(=O)c1ccc(-n2c(C)cc(/C=C3\SC(NC(C)=O)=NC3=O)c2C)cc1`, the displacement rises from -89.7% to 114%.

First: COC(=O)c1cccc(-n2c(C)cc(/C=C3\SC(NC(C)=O)=NC3=O)c2C)c1
Second: Cc1cc(/C=C2\SC(=S)NC2=O)c(C)n1-c1cccc([N+](=O)[O-])c1
The displacement of the first is lower: 1.1% for the first, 7.1% for the second.

Compared with `C=CCN1C(=O)/C(=C\c2cc(C)n(-c3ccc([N+](=O)[O-])cc3)c2C)SC1=S`, `COc1cc(/C=C2/SC(=S)N(c3c(C)n(C)n(-c4ccccc4)c3=O)C2=O)c([N+](=O)[O-])cc1OC` is higher in displacement: 14.9% for the first, 61.3% for the second.

First: COc1ccc(-c2cc(C(=O)OC(C)C)c3cc(Br)ccc3n2)cc1
Second: COc1ccc(-n2nc3cc(C)c(NC(=O)c4cc(Cl)ccc4OC)cc3n2)cc1
The displacement of the first is higher: -3.9% for the first, -5.3% for the second.

Going from `O=C(Nc1ccccc1)C1C2/C=C\CCCCC21` (centres undefined) to `O=S1(=O)CCC(NC(=S)N/N=C/c2cccc3ccccc23)C1` (centres undefined), the displacement rises from -10.2% to 5.1%.

Going from `O=C(N/N=C/c1ccco1)c1ccc(C(=O)N/N=C/c2ccco2)cc1` to `O=C(NCc1ccc2c(c1)OCO2)c1ccc(F)cc1`, the displacement falls from 27.6% to 11.2%.

First: CC1CCCCN1C(=O)c1cc2nc(-c3cccs3)cc(C(F)(F)F)n2n1 (centres undefined)
Second: Nc1c(C(=O)C2CC2)sc2nc(-c3cccs3)cc(C(F)(F)F)c12
The displacement of the first is lower: 18.3% for the first, 52.1% for the second.

First: N#C/C(=C(/O)C(c1ccccc1)c1ccccc1)c1nc2ccccc2s1
Second: CCOc1ccccc1N1CCN(C(=O)C(Sc2ccccc2)c2ccccc2)CC1 (centres undefined)
The displacement of the first is higher: -3.6% for the first, -4.4% for the second.

First: COc1cc2nc(-c3ccc([N+](=O)[O-])c(C)c3)oc(=O)c2cc1OC
Second: COc1cc(/C=N/N2C(=O)c3ccccc3C2=O)c([N+](=O)[O-])cc1OC
The displacement of the first is lower: -11.4% for the first, -1.8% for the second.

Compared with `CCc1c(C)nc2ccc(C)cc2c1SCC(=O)O`, `CCOC(=O)C1=C(O)/C(=C\c2ccccc2[N+](=O)[O-])N=C1C` is higher in displacement: 9.8% for the first, 15.7% for the second.

First: Cc1cc(C)nc(SCC(=O)N(c2ccccc2)c2ccccc2)n1
Second: c1ccc(C2=C(c3ccccc3)N3CCN=C3S2)cc1
The displacement of the first is lower: -6.6% for the first, 6.4% for the second.

Going from `CSc1nc(N)c(C#N)c(-c2ccccc2)c1C#N` to `COc1ccc(/C=C2/C(=O)ON=C2c2ccccc2)cc1`, the displacement rises from -11% to 13.6%.

First: O=C1NC(=S)NC(=O)C1=Cc1cn(CCOc2ccc(Br)cc2)c2ccccc12
Second: O=C1NC(=O)C(=Cc2cn(CCOc3ccc(Br)cc3)c3ccccc23)C(=O)N1
The displacement of the first is lower: 9.1% for the first, 73.8% for the second.

First: Cc1ccc(OCCn2cc(C=C3C(=O)NC(=O)NC3=O)c3ccccc32)cc1C
Second: COc1cccc(OCCn2cc(C=C3C(=O)NC(=O)NC3=O)c3ccccc32)c1
The displacement of the first is higher: 79.3% for the first, 15.2% for the second.

First: C=CCc1ccccc1OCCn1cc(/C=C2/SC(=S)NC2=O)c2ccccc21
Second: C=CCc1ccccc1OCCn1cc(C=C2C(=O)NC(=S)NC2=O)c2ccccc21
The displacement of the first is lower: 5.8% for the first, 53.6% for the second.

First: C=CCc1ccccc1OCCn1cc(C=C2C(=O)NC(=O)NC2=O)c2ccccc21
Second: Cc1cccc(OCCn2cc(C=C3C(=O)NC(=S)NC3=O)c3ccccc32)c1
The displacement of the first is lower: -6.7% for the first, 11.2% for the second.

Compared with `CN1C(=O)/C(=C\c2cn(CCOc3ccc(Br)cc3)c3ccccc23)SC1=S`, `COc1ccccc1/C=C1\SC(=S)N(c2c(C)n(C)n(-c3ccccc3)c2=O)C1=O` is lower in displacement: 3.5% for the first, 1.2% for the second.

First: CCOC(=O)C1=C(O)/C(=C/c2ccc(Br)cc2)SC1=Nc1ccc([N+](=O)[O-])cc1
Second: CCOC(=O)C1=C(O)/C(=C/c2cccc(Br)c2)SC1=Nc1ccc([N+](=O)[O-])cc1
The displacement of the first is lower: 15% for the first, 63.1% for the second.

First: CCOC(=O)C1=C(O)/C(=C/c2cccc(O)c2)SC1=Nc1ccc([N+](=O)[O-])cc1
Second: CCOC(=O)C1=C(O)/C(=C/c2ccccc2)SC1=Nc1ccc([N+](=O)[O-])cc1
The displacement of the first is lower: -1.1% for the first, -0.9% for the second.

First: CCOC(=O)C1=C(O)/C(=C\c2ccc([N+](=O)[O-])cc2)N=C1C
Second: CCOC(=O)C1=C(O)/C(=C/c2cccc([N+](=O)[O-])c2)N=C1C
The displacement of the first is lower: 1.5% for the first, 129% for the second.

Going from `CCOC(=O)C1=C(O)/C(=C/c2cccnc2)SC1=Nc1ccc(C)cc1` to `CCOC(=O)C1=C(O)/C(=C/c2cccnc2)SC1=Nc1ccc([N+](=O)[O-])cc1`, the displacement rises from 14.8% to 55.2%.

First: CCOC(=O)c1c(NC(=O)/C=C/c2cccs2)sc(C)c1C
Second: Cc1ccc(/C=C/C(=O)Nc2cccc3ncccc23)o1
The displacement of the first is lower: 2.9% for the first, 27.1% for the second.

First: Cc1ccc(OCC(=O)Nc2cc(Cl)cc(Cl)c2)cc1
Second: Cc1cccc(C(C)C)c1NC(=O)COc1ccc(Cl)cc1Cl
The displacement of the first is lower: 12.4% for the first, 13.3% for the second.

Compared with `CC(=O)Oc1ccc2c(C)cc(=O)oc2c1C`, `Cc1c(C(=O)Nc2ccc(Cl)cn2)oc2ccccc12` is higher in displacement: -10.7% for the first, 15.4% for the second.

Compared with `CC1CN(C(=O)c2cccs2)CC(C)O1` (centres undefined), `Cc1c(N2C(=O)/C(=C/c3cccs3)SC2=S)c(=O)n(-c2ccccc2)n1C` is higher in displacement: 3.3% for the first, 8.6% for the second.

Compared with `CC(=O)Nc1ccc(NC2=C(Cl)C(=O)c3ccccc3C2=O)cc1`, `CN(C)/C(=N\S(=O)(=O)c1ccc(Br)cc1)c1ccccc1` is higher in displacement: 7.1% for the first, 96.8% for the second.

First: N/C(=N/S(=O)(=O)c1ccc(Br)cc1)c1ccccc1
Second: COc1ccccc1C/C(N)=N/OC(=O)c1ccc(I)cc1
The displacement of the first is lower: 8.5% for the first, 10.8% for the second.

Compared with `CCOc1ccc(Br)cc1C=Nc1c(C)n(C)n(-c2ccccc2)c1=O`, `CC(C)CN1C(=O)c2ccc(C(=O)Nc3ccc(Br)cc3C(=O)O)cc2C1=O` is lower in displacement: -1.8% for the first, -12.5% for the second.

Going from `Cc1ccc(C23CC4CC(CC(C(=O)Nc5ccc(F)cc5F)(C4)C2)C3)cc1` to `Cc1ccc(CN2CCN(/N=C/c3ccc(C(=O)O)cc3)CC2)cc1`, the displacement rises from -3.1% to 16.4%.

Going from `Cc1ccc(/C=C/C(=O)Nc2cccc3cccnc23)o1` to `Cc1cccc(N2C(=O)/C(=C/c3ccco3)SC2=S)c1C`, the displacement falls from 91.4% to 1.9%.

`Cc1ccc(C)n1Cc1ccc(C(=O)O)cc1` was tested, and the displacement was 66.4%.
